# From PubChem BioAssay
# Sampled rows, rich in hits. Any-hit rate of the full collection: about 10%.
# HPGD inh = qHTS Assay for Inhibitors of HPGD (15-Hydroxyprostaglandin Dehydrogenase); purified HPGD, NADH fluorescence kinetic, PGE2 substrate; Potency, µM, for inactives: at the highest dose activity change, negative = inhibition, hits mostly inhibitors; 4.3% of 150,000 active; 15-hydroxyprostaglandin dehydrogenase [NAD(+)] (Homo sapiens), P15428; further: potency means the concentration at half of the fitted maximal effect
#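 NADH formation kinetics: reaction with 30 uM PGE2 and 1 mM NAD+ (final), 20 nM enzyme, Tris-HCl pH 8 with Tween 20, after 15 min compound preincubation at room temperature. Fluorescence change, last versus first of five reads.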
# ALDH1A1 block = qHTS Assay for Inhibitors of Aldehyde Dehydrogenase 1 (ALDH1A1); Aldehyde dehydrogenase 1A1 (Homo sapiens), P00352; Purified ALDH1A1, NADH fluorescence, propionaldehyde substrate; Potency, µM (titrated, usually from 75.3 µM), without a hit: at the highest dose activity, negative = inhibition, hits mostly inhibitors; 7.3% of 220,000 active;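 further: potency means the concentration at half of the fitted maximal effect; plate controls were no enzyme wells and a reference inhibitor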
# PNC assembly inh = High Content Assay for Compounds that inhibit the Assembly of the Perinucleolar Compartment. PC3M PTB-GFP, PNC prevalence imaging, 16 h; stronger effect = lower value. activity change (PNC), negative = inhibition, % at 10 µM. 3.1% of 140,000 active. AID 2417, 2010;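 active means readout at or below -70, meaning at least 70% loss of cells showing the perinucleolar compartment, a nuclear body marking cancer cells; inconclusive means readout between -30 and a set limit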;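 further: plate controls were DMSO wells for no effect and camptothecin positive control wells for full effect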
#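 PC3M cells stably expressing PTB-GFP, 750–1000 cells/well, treated 16 h at 37 °C with compound (23 nl of library stock), in duplicate. After paraformaldehyde fixation and Hoechst stain, imaged at 20x; PNC prevalence scored by image analysis.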
# LMNA splice mod = qHTS Assay for Modulators of Lamin A Splicing. 0.01% of 200,000 active. Potency, µM (doses to about 46.1 µM), for inactives: top-dose ratio change, negative = inhibition, actives largely listed as inhibitors. HeLa LMNA splicing GFP/RFP minigene ratio, 48 h; active means well fitted inhibition curve with a large enough effect in the signal ratio, with a control signal flat, not every such curve was filed as active; inconclusive means small, poorly fitted or top-dose-only effect, or effect the other way, or a change in a side signal; the % refers to the signal ratio; further: potency means the concentration at half of the fitted maximal effect
#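 Read-out is the ratio of GFP to DsRed2 object intensity, acquired by 488 nm laser-scanning cytometry on HeLa lamin A-EGFP minigene reporter cells. Compound incubation 48 hrs at 37 °C in Opti-MEM with 2% FBS; DMSO 0.5% final.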
# 12-hLO inh = qHTS Assay for Inhibitors of 12-hLO (12-human lipoxygenase). Polyunsaturated fatty acid lipoxygenase ALOX12 (Homo sapiens), P18054. purified 12-hLO, xylenol orange hydroperoxide absorbance. Potency, µM (series often up to 57.1 µM), for inactives: at the top dose activity change, negative = inhibition, actives largely listed as inhibitors. 0.12% of 150,000 active. AID 1452, 2008; active means well fitted inhibition curve with a large enough effect; inconclusive means small, poorly fitted or top-dose-only effect; further: potency means the concentration at half of the fitted maximal effect; nearly all actives have a fitted effect of over 55% in size
# Target sequence (P18054 whole entry, looked up): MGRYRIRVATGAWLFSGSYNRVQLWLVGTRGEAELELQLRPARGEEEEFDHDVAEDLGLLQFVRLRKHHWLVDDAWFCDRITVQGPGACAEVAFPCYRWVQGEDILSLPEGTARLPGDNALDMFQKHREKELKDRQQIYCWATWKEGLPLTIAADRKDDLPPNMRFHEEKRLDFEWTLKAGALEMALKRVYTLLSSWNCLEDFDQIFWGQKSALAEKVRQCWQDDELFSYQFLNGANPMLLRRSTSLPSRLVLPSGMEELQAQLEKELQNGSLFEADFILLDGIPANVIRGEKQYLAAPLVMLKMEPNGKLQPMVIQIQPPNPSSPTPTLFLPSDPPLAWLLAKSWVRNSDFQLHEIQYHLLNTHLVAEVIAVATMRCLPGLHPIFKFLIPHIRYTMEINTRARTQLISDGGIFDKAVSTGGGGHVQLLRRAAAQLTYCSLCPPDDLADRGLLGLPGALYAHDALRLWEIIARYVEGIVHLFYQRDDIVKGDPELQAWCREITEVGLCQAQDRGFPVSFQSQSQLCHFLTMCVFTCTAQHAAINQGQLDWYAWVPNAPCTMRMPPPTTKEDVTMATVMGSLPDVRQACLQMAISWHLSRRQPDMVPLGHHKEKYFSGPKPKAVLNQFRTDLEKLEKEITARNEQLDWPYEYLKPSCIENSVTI
#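 Hydroperoxide formation by human 12-lipoxygenase from 40 uM arachidonic acid was followed colorimetrically via ferric-xylenol orange complex, using the 573/405 nm absorbance ratio. Enzyme concentration was 150 nM, with 30 min reaction at room temperature.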
# The depositor's hits bear a star; u = inconclusive; x = no result shown; [ ] = dose if it differs, or a comment. Unless noted, the call rests on the fitted dose curve; in most records, active means well fitted inhibition curve with a large enough effect (not every such curve was filed as active); inconclusive means small, poorly fitted or top-dose-only effect, or another doubt; inactive means no such curve, though single readings can be large or run the other way. Unless noted, on the % scale 0 is the no-effect control and ±100 the full control effect.
SMILES,HPGD inh,ALDH1A1 block,PNC assembly inh,LMNA splice mod,12-hLO inh
COc1ccc(NC(=O)N2CCC(c3nc4ccccc4[nH]3)CC2)cc1,x,-16.7%,x,11.7%[46 µM],x
O=C(Nc1ccc(Cl)cc1)N[C@@H]1c2c(ccc3ccccc23)OC[C@@H]1CO,-6.5%,6.7%,-106.0*,-3.7%,-11.9%
Cn1c(=O)cc(SCC(=O)N2CCCC2)c2ccc(Cl)cc21,14.1µM*,u,75.6,-10.1%,1.6%
O=C1Nc2ccccc2N(O)N1c1ccc(S(=O)(=O)N2CCCCCC2)cc1,0.1%,1.8%,-82.1*,-4.9%,-1.0%
O=C(NCC1CCCO1)c1ccccn1 (configuration not stated),-15.0%,11.2%,24.8,-7.8%,-4.9%
CC(C#N)Sc1nc2ccccc2c(=O)n1-c1ccccc1 (configuration not stated),-5.4%,4.47µM*,18.9,8.1%,0.4%
COc1cc(Cl)cc(C2NC(=O)NC(C)=C2C(C)=O)c1OCC(=O)O (configuration not stated),-9.3%,2.24µM*,27.3,10.5%,-5.0%
COc1ccc(NC(=O)N2CC[C@@]3(CCCN(C(=O)c4ccncc4)C3)C2)cc1,-9.2%,-4.8%,x,x,1.8%
CCCCCCCN(C(=O)CCl)c1ccccc1C,-4.3%,0.501µM*,u,-11.2%,-3.9%
COC(=O)c1sc(NC(=O)CSc2nncs2)c(C(=O)OC)c1C,2.82µM*,u,19.1,u,-19.2%
S=c1nc[nH]c2nc[nH]c12,u,7.94µM*,x,x,-1.4%
Cc1cc(C(=O)CSc2nnnn2-c2ccccc2)c(C)n1-c1ccc2c(c1)OCO2,-18.6%,0.251µM*,-27.4,u,-4.1%
O=C(COC(=O)CC12CC3CC(CC(C3)C1)C2)Nc1ncc(Cl)cc1Cl,-10.1%,1.2%,-19.2,4.6%,0.5%
CCn1cc(C(=O)NCCOC)c(=O)c2ccc(C)nc21,-26.7%,11.2µM*,-2.6,-2.1%,8.5%
O=C(CSc1nnc(Cc2ccccc2)n1-c1ccc(F)cc1)N1CCOCC1,6.9%,-61.9%,14.6,-3.5%,4.8%
CC(=O)Nc1ccc(OS(=O)(=O)c2ccc(C(C)(C)C)cc2)cc1,x,12.6µM*,x,9.9%[46 µM],x
CCOC(=O)C1CCCN(S(=O)(=O)c2ccc3[nH]c(=O)ccc3c2)C1 (configuration not stated),x,x,x,6.8%[46 µM],x
CCC1CCCCN1C(=O)Cn1c(=O)cc(C(F)(F)F)c2c(C)nn(C)c21 (configuration not stated),x,x,x,5.0%[46 µM],x
Cc1cccc(OCc2n[nH]c(=S)o2)c1C,x,17.8µM*,x,x,x
CCOC(=O)c1ccc(NC(=O)CN2c3ccccc3S(=O)(=O)c3ccccc32)cc1,x,x,x,6.7%[46 µM],x
CC(=O)c1ccc(N=Nc2ccc(C)cc2)cc1,x,10.6%,x,9.0%[46 µM],x
CC1=CC(C)(C)[N+](C)=CN1c1ccccc1,-2.2%,-4.0%,1.9,19.3%,1.9%
C[C@@H](C(=O)Cc1ccc2ccccc2c1)[C@@H]1C[C@@]1(C)[C@@H](NP(=O)(c1ccccc1)c1ccccc1)c1ccccc1,-15.5%,4.8%,x,x,-4.2%
O=C(COc1cccc(Br)c1)N/N=C1\CCSC1,x,4.47µM*,x,-3.3%[46 µM],x
O=c1[nH]c(-c2ccccc2)cs1,-1.1%,15.0%,u,-0.8%,1.4%
SMILES,HPGD inh,ALDH1A1 block,PNC assembly inh,LMNA splice mod,12-hLO inh
CN1CCN(C(=O)/C(=C/c2cccs2)NC(=O)c2ccco2)CC1,x,0.9%,x,-6.1%[46 µM],x
C[C@@H]1C=CCC(=O)OC[C@H](C)C(=O)OC[C@H]2O[C@H]1C=C[C@H]2O,x,-12.3%[13.5 µM],x,x,x
O=C(N/N=C/C1CC=CCC1)c1ccc(O)cc1O (configuration not stated),-8.6%,u,-10.1,-9.7%,0.3%
COc1ccccc1S(=O)(=O)Nc1ccc(-c2nnc3n2CCCCC3)cc1,31.6µM*,u,54.2,-2.4%,-2.1%
Cc1csc(NC(=O)CCNC(=O)c2ccccc2Cl)n1,x,6.3%,x,x,x
Cn1c(=O)[nH]c(=O)c2c1nc(CN1CCN(c3ccc(F)cc3)CC1)n2CCc1ccccc1,-10.5%,-5.7%,-100.0*,-3.7%,14.3%
O=c1c(-c2cccc(F)c2)nc2cncnc2n1Cc1ccccc1,-19.2%,-3.2%,x,x,-5.4%
CCc1cccc(C)c1NC(=O)CN1C(=O)C2(SCC(=O)N2c2cc(C)cc(C)c2)c2ccccc21 (configuration not stated),x,x,x,-7.9%[46 µM],x
COc1ccc(S(=O)(=O)N2CCCN(CC(=O)C(C)(C)C)CC2)cc1,-10.8%,20µM*,37.6,-0.6%,-12.2%
CCOc1ccc(NS(=O)(=O)c2ccc(N)cc2)cc1,-10.4%,6.5%,25.4,-5.1%,-4.5%
C=CCc1cccc(C2Nc3ccccc3C(=O)N2O)c1O (configuration not stated),7.08µM*,2.4%,2.2,u,u
CCOCC(=O)Nc1cccc(C(=O)OCC)c1,-5.3%,u,-8.5,-7.2%,-5.9%
CCOc1ccccc1NC(=O)CSc1ccc([N+](=O)[O-])cc1,x,20µM*,x,-17.0%[46 µM],x
O=c1c(-c2ccc3c(c2)OCCO3)coc2cc(O)cc(O)c12,28.2µM*,15.8µM*,-29.5,23.8%,u
Cn1c(SCc2ccccc2Cl)nc(=O)c2c1NC(=O)CC2c1cc(F)ccc1F (configuration not stated),x,x,x,-12.7%[46 µM],x
Cc1nnc(NC(=O)C(C)Oc2ccc3c(C)cc(=O)oc3c2)s1 (configuration not stated),u,u,-106.5*,11.3%,7.2%
O=C(Nc1ccc(S(=O)(=O)Nc2nccs2)cc1)c1ccc(F)c(S(=O)(=O)N2CCOCC2)c1,x,5.01µM*,x,u,x
Cn1c(=O)c([N+](=O)[O-])c(NCc2ccccc2)c2ccccc21,6.31µM*,15.8µM*,u,0.7%,-4.4%
COc1cccc(C2C(C(=O)c3cccs3)=C(O)C(=O)N2CCCn2ccnc2)c1OC (configuration not stated),-12.1%,u,-96.5*,15.2%,-13.4%
CC(C)(C)NC[C@H](O)COc1cccc2c1CCC(=O)N2,0.8%,1.1%[20.9 µM],x,u,-0.8%[25.6 µM]
COc1ccc(S(=O)(=O)NN=C2CCCC2)cc1,-0.2%,u,61.2,7.2%[0.0737 µM],4.8%
S=c1[nH]nc(-c2cccc(Cl)c2)n1Cc1ccccc1,17.8µM*,u,55.6,-2.0%,-11.5%
COC(=O)N[C@@H](CCc1ccccc1)[C@]1(C(C)=O)CCCC1=O,-10.9%,-2.1%,x,x,x
Cc1cc(C)nc(SCSc2nc(C)cc(C)n2)n1,-21.0%,8.0%,7.4,u,0.2%
Cc1ccccc1C(=O)Nc1ccccc1OCc1cc(=O)n2ccccc2n1,x,x,x,-6.8%[46 µM],x
